# Test results taken from PubChem BioAssay (NCI).
# This is part of a sample that, as a whole, favours compounds with a hit. Of some 83,000 tested, about 20% had one in any assay.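 Assay: single dose, 48 h. Readout: percent growth (0 = no net growth; negative = cell death). Active: <10.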 Values without a mark were called inactive. The source made the active and inactive calls.
# Test system: SF-268 CNS
# Assay: NCI-60 one-dose screen, 48 h (100 = growth as untreated, 0 = no growth, -100 = all killed)
# Details: 10 µM unless noted
row,SMILES,growth
1,CCN(CC)CCOc1ccc(/C(=C(\C)Cc2ccc(OC)cc2)c2ccc(OC(=O)NCc3ccccc3)cc2)cc1,73.7%
2,COc1cc([C@@H](CCO)C[C@H](C)c2ccc3ccccc3c2)cc(OC)c1OC,48.9%
3,CCOC(=O)/C(=C(/C)NCC(C)C)c1cc(O)c(O)c2c(C)cc(=O)[nH]c12,24.1%
4,COc1ccc(/C=C2\c3cc(OC)c(OC)c(OC)c3CC[C@@H]2O)cc1F,53.9%
5,O=c1oc2c(cc1-c1ccccc1)c[n+]([O-])c1ccccc21,107%
6,CN1C(=O)/C(=C/c2ccc(C(=O)Nc3ncc(Cc4cccc(C(F)(F)F)c4)s3)cc2)SC1=S,59.3%

# Test system: SF-295 CNS
# Assay: as above
# Details: 10 µM unless noted
row,SMILES,growth
1,O=C(Nc1ncc(Cc2ccccc2)s1)c1sc2ccccc2c1Cl,17.7%
2,Cc1ccccc1N1CCN(C(=S)c2ccccc2)CC1,69.5%
3,CC(C)(C)c1ccc(S(=O)(=O)Oc2ccc(-c3sc4cc(OS(=O)(=O)c5ccc(C(C)(C)C)cc5)ccc4c3C(=O)c3ccc(OCCN4CCCCC4)cc3)cc2)cc1,94.5%
4,CCn1cc(C(=O)N/N=C/c2ccccc2)c(=O)c2cc(F)c(N3CCNC(C)C3)c(F)c21 (configuration not stated),8.87% (active)
5,COC1/C=C/OC2(C)Oc3c(C)c(O)c4c(O)c(c(/C=N/N(c5ccccc5)c5ccccc5)c(O)c4c3C2=O)NC(=O)C(C)=C/C=C/C(C)C(O)C(C)C(O)C(C)C(OC(C)=O)C1C (configuration not stated),65.1%
6,CS(=O)(=O)c1ccc(-c2nc3ccccc3n2CC(=O)N/N=C/c2ccccc2)cc1,94.2%
